# Assay outcomes from PubChem.
# Shown are actives, neighbours in structure and some others; about 1.5% of the full set was active somewhere.
# ANO1 activ = activates or potentiates the mouse TMEM16A chloride channel. Q8BHY3. HEK293 TMEM16A/YFP-H148Q/I152L, iodide quench fluorescence; hits give low values. B-score at 10 µM. 340,000 compounds, 0.3% hits;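 active means fluorescence-ratio B-score plate-corrected deviation score at least 3 library SD below zero, with starting fluorescence score within 5 deviations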;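 further: channel opened by trigger with iodide after compound preincubation; score built on the fluorescence ratio of max minus min over baseline; more negative score means more quench and so TMEM16A activation or potentiation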
# iPSC survival up = hiPSC single-cell survival enhancement | 360,000 compounds, 0.044% hits | survival enhancement, % at 20 µM | ATPlite luminescence; 100% = ROCK inhibitor wells, 0% = DMSO; in the data active means survival enhancement above about 18%;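 further: cells exposed to compounds for 16 hours before the ATP read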
# DAGLB inhibitor = blocks human DAGLB lipase activity. inhibition, % at 5.17 µM. 340,000 compounds, 0.059% hits. HEK293T DAGLB membrane lysate, EnzChek fluorogenic substrate; in the data active means inhibition above about 34%;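 further: 0% = enzyme with vehicle and 100% = wells lacking enzyme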
# TMEM16A inh = inhibitors of mouse TMEM16A calcium-activated chloride channel; 310,000 compounds, 1.2% hits; HEK293 TMEM16A/YFP iodide influx fluorescence, ionomycin; Q8BHY3; normalized B-score (activity score, 25-100; higher = stronger inhibition) at 10 µM; AID 588511;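 active means ratio plate-corrected score three or more library SD toward inhibition, starting fluorescence score within five deviations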;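 further: score derived from kinetic fluorescence span divided by baseline fluorescence per well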
# ABCB6 inh 2 = blocks the human ABCB6 transporter | Q9NP58 | K562-ABCB6 porphyrin accumulation, flow cytometry, 1 h; hits give low values | fluorescence ratio to DMSO, % at 10 µM | 360,000 compounds, 0.19% hits;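 active means fluorescence ratio to DMSO below 75%, the collection mean minus 3 SD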;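 further: signal is porphyrin accumulated inside mitochondria; 100% equals median channel fluorescence of DMSO control wells; lower ratio means ABCB6 inhibition with less porphyrin fluorescence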
# Target sequence (Q9NP58 whole entry, looked up): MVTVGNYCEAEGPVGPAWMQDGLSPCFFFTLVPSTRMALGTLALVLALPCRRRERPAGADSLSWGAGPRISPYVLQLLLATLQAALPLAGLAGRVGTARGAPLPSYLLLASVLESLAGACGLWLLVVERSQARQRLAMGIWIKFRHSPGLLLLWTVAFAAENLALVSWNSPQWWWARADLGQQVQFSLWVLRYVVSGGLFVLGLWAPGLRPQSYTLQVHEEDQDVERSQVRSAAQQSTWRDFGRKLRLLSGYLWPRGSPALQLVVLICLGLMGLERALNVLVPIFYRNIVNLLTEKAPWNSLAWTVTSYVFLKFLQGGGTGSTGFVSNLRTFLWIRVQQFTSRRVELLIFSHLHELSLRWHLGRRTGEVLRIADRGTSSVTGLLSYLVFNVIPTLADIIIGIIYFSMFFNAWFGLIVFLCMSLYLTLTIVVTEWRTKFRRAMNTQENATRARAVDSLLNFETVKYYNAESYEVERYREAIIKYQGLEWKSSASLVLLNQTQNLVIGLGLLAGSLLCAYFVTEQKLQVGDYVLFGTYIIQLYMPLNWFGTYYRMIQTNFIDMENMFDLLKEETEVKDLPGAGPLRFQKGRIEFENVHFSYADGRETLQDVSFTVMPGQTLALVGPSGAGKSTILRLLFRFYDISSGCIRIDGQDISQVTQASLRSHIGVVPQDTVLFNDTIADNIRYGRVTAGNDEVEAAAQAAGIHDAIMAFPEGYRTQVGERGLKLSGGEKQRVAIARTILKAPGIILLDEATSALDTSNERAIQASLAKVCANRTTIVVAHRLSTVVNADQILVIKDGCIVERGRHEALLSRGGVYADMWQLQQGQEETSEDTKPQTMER
# ABCB6 inh CP1 = human ABCB6 transporter inhibition. shares compounds with ABCB6 inh 2. K562-ABCB6 porphyrin accumulation, flow cytometry, 1 h; hits give low values. ratio response (% of DMSO), % at 10 µM. 700 tested, under 10 active. AID 602430;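 active means repeat-averaged ratio response below 75% of DMSO, the collection mean minus 3 SD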;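 further: median porphyrin fluorescence at 575 nm with 488 nm excitation from mitochondria; lower ratio means less porphyrin signal so ABCB6 inhibition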
# * marks the source's active call; other numbers are inactive results; i = inactive; . = no result shown.
SMILES,ANO1 activ,iPSC survival up,DAGLB inhibitor,TMEM16A inh,ABCB6 inh 2,ABCB6 inh CP1
O=C(COc1ccccc1)NC(=S)Nc1cccc2c(O)cccc12,.,3,-3,.,88,.
CC(=O)Nc1ccc(S(=O)(=O)NCCC(=O)Nc2cc(C)ccn2)cc1,i,1,2,i,100,.
Cc1nc(N)sc1-c1csc(Nc2ccccn2)n1,i,-2,2,.,106,.
CC(C)(C)c1ccc(C(=O)NCC(=O)N2CCCCCC2)cc1,i,0,-4,i,97,.
CN(C(=O)COC(=O)Cc1c(F)cccc1Cl)c1c(N)n(Cc2ccccc2)c(=O)[nH]c1=O,i,0,2,.,100,.
CCOC(=O)[C@]12CCC=C1N(Cc1ccc(Cl)cc1Cl)C(=O)[C@H](CC(=O)N1CCSCC1)C2,.,2,.,.,88,.
Cc1nnsc1C(=O)Nc1ccc(S(=O)(=O)N2CCCCC2C)cc1 (stereo unspecified),i,1,-1,i,106,.
Cc1ccccc1-c1cnc(C(O)c2cccc(C)c2C)[nH]1 (stereo unspecified),.,0,.,.,70*,100
O=C(CCN1C(=O)C2C3CC(C(Br)C3Br)C2C1=O)OCC(=O)c1ccccc1 (stereo unspecified),i,0,0,i,71*,99
CCCCCCC(=O)N1CCC(c2nc3c(nnn3Cc3ccccc3Cl)c(=O)[nH]2)CC1,i,0,2,i,93,101
O=C(c1ccc2ccccc2c1)N1CCN(Cc2ccccc2)CC1,i,0,0,i,95,.
OC(CN1CCN(c2cccc(Cl)c2)CC1)c1ccccc1 (stereo unspecified),i,0,-18,i,98,.
CC1(C(=O)NS(=O)(=O)c2ccc(C#N)cc2)CCN1C(=O)Cc1ccc(-c2ccccc2)cc1 (stereo unspecified),.,-2,.,.,95,98
Cn1c(SCC(=O)Nc2ccc(Cl)cc2F)nnc1-c1ccco1,i,0,0,i,98,.
O=C(NC1CCCCC1)N1CCC(c2nc(-c3ccc(S(=O)(=O)N4CCCC4)cc3)no2)CC1,i,-2,1,i,70*,103
O=S1(=O)N=C(N2CCCC2)c2ccccc21,i,0,2,i,95,.
CC1Cc2ccccc2N1C1=NS(=O)(=O)c2ccccc21 (stereo unspecified),i,2,1,i,73*,102
CCCCN(C)c1c(C)nc2ccc(C(=O)N(C)Cc3ccco3)cn12,.,2,.,.,96,.
C[C@H](CO)N1C[C@H](C)[C@@H](CN(C)S(=O)(=O)c2ccc3ccccc3c2)OCc2cnnn2CCCC1=O,.,1,-3,.,94,.
CS(=O)(=O)c1ccc(Nc2nc(C(N)c3ccccc3Cl)cs2)cc1 (stereo unspecified),.,5,.,.,93,.
CC1(C(=O)NS(=O)(=O)c2ccc(C#N)cc2)CCN1C(=O)Cc1cccc2ccccc12 (stereo unspecified),.,2,.,.,65*,99
CC1CCCN(C(=O)CN(c2ccccc2)S(=O)(=O)c2ccc(F)cc2)C1 (stereo unspecified),i,0,-2,.,98,.
Cc1nn(-c2ccccc2Cl)c(Cl)c1/C=N/Nc1nc2ccccc2s1,i,-3,-2,i,66*,95
O=C(NNC(=S)NC(=O)c1cccc([N+](=O)[O-])c1)c1ccc(O)cc1,i,0,-2,i,95,.
COc1ccc(N2CCN(C(=O)c3cc(-c4ccc(F)cc4)[nH]c3C)CC2)cc1,i,0,4,i,71*,101
Cc1cc(C)c(C(=O)C(C)OC(=O)C2=COCCO2)cc1C (stereo unspecified),i,0,1,i,97,.
CC(=O)c1c(C)oc2ccc(NS(=O)(=O)c3ccc(F)cc3C)cc12,i,0,0,i,73*,101
O=C(CSc1cccc[n+]1[O-])Nc1cc(Cl)ccc1[N+](=O)[O-],i,4,0,.,94,.
